# Measurements taken from PubChem BioAssay (Tox21).
# Values without a mark were called inactive. Records with an inconclusive call do not appear. Entries that show only a call come without a potency. Activity calls are given as the source filed them. Unless noted, calls come from the whole dose curve; as a rule, active = well fitted curve in the direction sought with a large enough effect in the repeat runs; inconclusive = weak or mixed curves; inactive = no such curve, though single readings can be large; an effect the other way counts as inactive or inconclusive.
# Experiments:
# [1] = qHTS assay for small molecules that induce genotoxicity in human embryonic kidney cells expressing luciferase-tagged ATAD5 (AID 651632); note: nearly all actives have a fitted effect of over 15% in size
# Summary of the method: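 HEK293T cells carrying a luciferase reporter tagged to ATAD5 were exposed to compound or DMSO vehicle for 16 hr at 37C, 5% CO2. Amplite was added, and after 30 min at room temperature luciferase activity was read as a marker of ATAD5 induction.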
# [2] = qHTS assay for small molecule agonists of the p53 signaling pathway - cell viability (AID 651633; calls by dose curve; note: nearly all actives have a fitted effect of over 30% in size; note: potency is the fitted concentration of half-maximal effect)
# Summary of the method: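 p53RE-bla cells were treated with compound for 16 hours at 37 C. Cytotoxicity was then measured as CellTiter-Glo luminescence after 30 min at room temperature.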
# [3] = qHTS assay for small molecules that induce genotoxicity in human embryonic kidney cells expressing luciferase-tagged ATAD5 - cell viability (AID 651634; calls by dose curve; note: nearly all actives have a fitted effect of over 25% in size; note: potency is the fitted concentration of half-maximal effect)
# Summary of the method: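 HEK293T cells expressing luciferase-tagged ATAD5 were exposed to compound or DMSO for 15.5 hr at 37C, 5% CO2. Viability was then read as live-cell protease activity by CellTiter-Fluor fluorescence after 30 min at 37C.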
# [4] = qHTS assay for small molecule disruptors of the mitochondrial membrane potential - cell viability (AID 720634; calls by dose curve;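 note: human HepG2 liver cancer cells; nearly all actives have a fitted effect of over 20% in size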)
# Summary of the method: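 HepG2 cells seeded overnight at 37 C, then exposed to compound or DMSO for 1 hr at 37 C, 5% CO2. m-MPI dye added, then CellTiter-Glo for 30 min at room temperature; viability read as ATP luminescence.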
# [5] = qHTS assay to test for compound auto fluorescence at 590 nm (red) in HepG2 cells (AID 720674)
# Summary of the method: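 HepG2 cells, 2,000 per well in MEM with 10% FBS, attached overnight at 37 C, then got 23 nL compound or DMSO. After 1 hr at 37 C, 5% CO2, red fluorescence was read at 540/590 nm against Rose Bengal sodium as reference.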
# [6] = qHTS assay to test for compound auto fluorescence at 535 nm (green) in HepG2 cells (AID 720675)
# [7] = qHTS assay to test for compound auto fluorescence at 460 nm (blue) in HEK293 cells (AID 720678)
# Summary of the method: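 Cells were seeded and left to adhere for 4-5 hr at 37C. Compounds were then pin-transferred. After an overnight incubation at 37C under 5% CO2, intrinsic fluorescence at 405/460 nm was measured and referenced to triamterene.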
# [8] = qHTS assay to test for compound auto fluorescence at 590 nm (red) in HEK293 cells (AID 720679)
# Summary of the method: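 Each well held 2,000 HEK293 cells in medium containing 10% dialyzed FBS. Following 4-5 hr attachment at 37C, 23 nL test compound or DMSO was added; plates sat overnight, and red fluorescence (540/590nm) was recorded.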
# [9] = qHTS assay to test for compound auto fluorescence at 535 nm (green) in HEK293 cells (AID 720680)
# [10] = qHTS assay to test for compound auto fluorescence at 460 nm (blue) in HEK293 cell free culture (AID 720681)
# Summary of the method: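 Compounds were added to cell-free DMEM with 10% FBS and fluorescence read directly. The blue channel used 405 nm excitation and 460 nm emission, with triamterene as the reference fluorophore.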
# [11] = qHTS assay to test for compound auto fluorescence at 535 nm (green) in HEK293 cell free culture (AID 720682)
# Summary of the method: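 Read-out: 485/535 nm fluorescence intensity, calibrated against fluorescein. Medium only (DMEM + 10% FBS, no cells); test compound or DMSO vehicle added by pintool before plate reading.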
# [12] = qHTS assay to test for compound auto fluorescence at 590 nm (red) in HEK293 cell free culture (AID 720683)
# Summary of the method: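 Cell-free wells of DMEM with 10% FBS received compound, and intrinsic fluorescence was read at excitation/emission 540/590 nm. Values expressed as equivalence to Rose Bengal sodium.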
# [13] = qHTS assay to test for compound auto fluorescence at 590 nm (red) in HepG2 cell free culture (AID 720684)
# Summary of the method: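 Compound was pinned into wells holding MEM with 10% FBS and no cells, and red fluorescence was read at Ex/Em 540/590 nm. Signal is expressed as auto fluorescence equivalency relative to Rose Bengal sodium.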
# [14] = qHTS assay to test for compound auto fluorescence at 460 nm (blue) in HepG2 cell free culture (AID 720685)
# Summary of the method: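 Compound (23 nL) or DMSO pinned into cell-free MEM with 10% FBS; blue fluorescence read at 405/460 nm excitation/emission, expressed as auto-fluorescence equivalency to triamterene.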
# [15] = qHTS assay to test for compound auto fluorescence at 535 nm (green) in HepG2 cell free culture (AID 720686)
# [16] = qHTS assay to test for compound auto fluorescence at 460 nm (blue) in HepG2 cells (AID 720687)
# Summary of the method: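 HepG2 cells in MEM with 10% FBS, attached overnight at 37 C, were exposed to compound or DMSO for 1 hr at 37 C, 5% CO2. Blue fluorescence was read at 405/460 nm, with triamterene as reference fluorophore.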
# [17] = target: Glucocorticoid receptor (Homo sapiens) (UniProt P04150); assay: qHTS assay to identify small molecule agonists of the glucocorticoid receptor (GR) signaling pathway (AID 720691; active = well fitted activation curve with a large enough effect in the signal ratio in the repeat runs, not every such curve was filed as active; the % refers to the signal ratio); settings: GR-bla HeLa, beta-lactamase reporter ratio, 18 h; activation: at 62.4 µM (top of the series) unless noted
# Summary of the method: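 GR-bla HeLa cells (beta-lactamase reporter under glucocorticoid response element) were plated 4 h at 37 C/5% CO2, given compounds in DMSO, and incubated 18 h at 37 C. LiveBLAzer B/G FRET substrate was added for 2 h at room temperature, then fluorescence intensity read.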
# [18] = target: Glucocorticoid receptor (Homo sapiens) (UniProt P04150); assay: qHTS assay to identify small molecule antagonists of the glucocorticoid receptor (GR) signaling pathway (AID 720692; active = well fitted inhibition curve with a large enough effect in the signal ratio in the repeat runs, not every such curve was filed as active; the % refers to the signal ratio)
# Summary of the method: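 GR-bla HeLa cells (beta-lactamase reporter under glucocorticoid response element) were pre-plated 4 h at 37 C, treated with compounds plus 5 nM dexamethasone (final) for 18 h, then read by LiveBLAzer B/G FRET fluorescence after 2 h.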
# [19] = qHTS assay for small molecule disruptors of the mitochondrial membrane potential (AID 720635); note: potency is the fitted concentration of half-maximal effect
# Summary of the method: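 HepG2 cells exposed to compound 1 hr at 37C, then Mito-MPS dye 30 min. Ratio read of aggregate (540/590 nm) versus monomer (490/535 nm) fluorescence.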
# Sequence of Glucocorticoid receptor (Homo sapiens) (P04150 whole entry, looked up): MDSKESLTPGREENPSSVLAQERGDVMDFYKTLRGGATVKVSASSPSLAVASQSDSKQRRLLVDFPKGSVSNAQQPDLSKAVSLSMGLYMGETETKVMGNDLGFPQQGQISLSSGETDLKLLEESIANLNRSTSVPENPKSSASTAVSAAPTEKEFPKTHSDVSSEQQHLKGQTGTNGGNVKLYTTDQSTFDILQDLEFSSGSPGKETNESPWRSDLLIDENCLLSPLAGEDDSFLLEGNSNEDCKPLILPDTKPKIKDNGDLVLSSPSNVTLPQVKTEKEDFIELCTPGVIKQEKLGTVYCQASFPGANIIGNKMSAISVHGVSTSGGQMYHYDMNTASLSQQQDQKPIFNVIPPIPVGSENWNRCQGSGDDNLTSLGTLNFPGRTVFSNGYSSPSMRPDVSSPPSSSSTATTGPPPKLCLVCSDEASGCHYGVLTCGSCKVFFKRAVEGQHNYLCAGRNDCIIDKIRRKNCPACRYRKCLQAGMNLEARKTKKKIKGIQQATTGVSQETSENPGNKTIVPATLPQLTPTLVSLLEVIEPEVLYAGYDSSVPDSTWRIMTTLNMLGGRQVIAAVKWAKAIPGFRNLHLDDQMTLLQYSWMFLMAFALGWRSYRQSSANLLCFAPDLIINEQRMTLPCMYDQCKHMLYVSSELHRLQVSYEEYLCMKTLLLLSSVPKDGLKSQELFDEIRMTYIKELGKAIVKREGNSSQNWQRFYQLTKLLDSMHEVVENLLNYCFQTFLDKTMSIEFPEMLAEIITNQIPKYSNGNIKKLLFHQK
structure (smiles),measurement,setting,value
CN(C)CCN(Cc1ccc(Cl)cc1)c1ccccn1,Potency,[1],inactive
same,Potency,[2],inactive
same,Potency,[3],inactive
same,Potency,[4],inactive
same,"fluorescence, relative to Rose Bengal",[5],0.0058% [at 18.6 µM]
same,"fluorescence, % of fluorescein control",[6],0.0171% [at 18.6 µM]
same,"fluorescence, % of triamterene",[7],0.037% [at 18.6 µM]
same,"fluorescence, % of fluorescent control",[8],-0.0077% [at 18.6 µM]
same,"fluorescence, % of fluorescein",[9],0.0009% [at 18.6 µM]
same,"fluorescence, % of fluorescent control",[10],-0.0429% [at 18.6 µM]
same,activity change,[11],2e-05% [at 18.6 µM]
same,"fluorescence, % of fluorescent control",[12],-0.237% [at 18.6 µM]
same,"fluorescence, % of Rose Bengal",[13],0.0021% [at 18.6 µM]
same,"fluorescence, % of fluorescent control",[14],0.027% [at 18.6 µM]
same,"fluorescence, % of fluorescein control",[15],-0.14% [at 18.6 µM]
same,"fluorescence, % of fluorescent control",[16],-0.0264% [at 18.6 µM]
same,Potency,[17],inactive
same,Potency,[18],inactive
CCC(C)(C)CC,Potency,[1],inactive
same,Potency,[2],inactive
same,Potency,[3],inactive
same,Potency,[4],inactive
same,Potency,[5],inactive
same,Potency,[6],inactive
same,outcome,[7],inactive
same,Potency,[8],inactive
same,outcome,[9],inactive
same,outcome,[10],inactive
same,outcome,[11],inactive
same,Potency,[12],inactive
same,Potency,[13],inactive
same,outcome,[14],inactive
same,Potency,[15],inactive
same,outcome,[16],inactive
same,Potency,[17],inactive
same,Potency,[18],inactive
CC(C)=CCC/C(C)=C/CC/C(C)=C/CO,Potency,[1],inactive
same,Potency,[2],68.6 µM (active)
same,Potency,[3],inactive
same,Potency,[4],inactive
same,Potency,[5],inactive
same,Potency,[6],inactive
same,Potency,[8],inactive
same,outcome,[10],inactive
same,outcome,[11],inactive
same,Potency,[12],inactive
same,Potency,[13],inactive
same,outcome,[14],inactive
same,Potency,[15],inactive
same,outcome,[16],inactive
CC(C)(CO)[N+](=O)[O-],Potency,[1],inactive
same,Potency,[2],inactive
same,Potency,[3],inactive
same,Potency,[4],inactive
same,Potency,[5],inactive
same,Potency,[6],inactive
same,outcome,[7],inactive
same,Potency,[8],inactive
same,outcome,[9],inactive
same,outcome,[10],inactive
same,outcome,[11],inactive
same,Potency,[12],inactive
same,Potency,[13],inactive
same,outcome,[14],inactive
same,Potency,[15],inactive
same,outcome,[16],inactive
same,Potency,[17],inactive
same,Potency,[18],inactive
Cc1nn(C)c(Oc2ccccc2)c1/C=N/OCc1ccc(C(=O)OC(C)(C)C)cc1,Potency,[1],inactive
same,Potency,[2],inactive
same,Potency,[3],inactive
same,Potency,[19],17.2 µM (active)
same,Potency,[5],inactive
same,Potency,[6],inactive
same,outcome,[7],inactive
same,Potency,[8],inactive
same,outcome,[9],inactive
same,outcome,[10],inactive
same,outcome,[11],inactive
same,Potency,[12],inactive
same,Potency,[13],inactive
same,outcome,[14],inactive
same,Potency,[15],inactive
same,outcome,[16],inactive
same,Potency,[17],inactive
CN1CCC(=C2c3ccccc3Sc3ccccc32)CC1,Potency,[1],inactive
same,Potency,[2],29.8 µM (active)
same,Potency,[3],26.6 µM (active)
same,Potency,[4],inactive
same,Potency,[6],inactive
same,Potency,[8],inactive
same,outcome,[10],inactive
same,outcome,[11],inactive
same,Potency,[12],inactive
same,Potency,[13],inactive
same,outcome,[14],inactive
same,Potency,[15],inactive
same,outcome,[16],inactive
same,Potency,[17],inactive
c1cc(CCCc2ccncc2)ccn1,Potency,[1],inactive
same,Potency,[2],inactive
same,Potency,[3],inactive
same,Potency,[4],inactive
same,Potency,[5],inactive
same,Potency,[6],inactive
same,Potency,[8],inactive
same,outcome,[9],inactive
same,outcome,[10],inactive
same,outcome,[11],inactive
same,Potency,[12],inactive
same,Potency,[13],inactive
same,outcome,[14],inactive
same,Potency,[15],inactive
same,outcome,[16],inactive
same,Potency,[17],inactive
same,Potency,[18],inactive
CCOc1ccc(N=Nc2ccc(/C=C/c3ccc(N=Nc4ccc(OCC)cc4)cc3S(=O)(=O)O)c(S(=O)(=O)O)c2)cc1,Potency,[1],inactive
same,Potency,[2],inactive
same,Potency,[3],42.6 µM (active)
same,Potency,[4],inactive
same,Potency,[5],inactive
same,Potency,[6],inactive
same,outcome,[7],inactive
same,Potency,[8],inactive
same,outcome,[9],inactive
same,outcome,[11],inactive
same,Potency,[12],inactive
same,Potency,[13],inactive
same,outcome,[14],inactive
same,Potency,[15],inactive
same,outcome,[16],inactive
same,Potency,[17],inactive
same,Potency,[18],inactive
CCCCCCCC#N,Potency,[1],inactive
same,Potency,[2],inactive
same,Potency,[4],inactive
same,Potency,[19],inactive
same,Potency,[5],inactive
same,Potency,[6],inactive
same,outcome,[7],inactive
same,outcome,[9],inactive
same,outcome,[10],inactive
same,outcome,[11],inactive
same,Potency,[12],inactive
same,Potency,[13],inactive
same,outcome,[14],inactive
same,Potency,[15],inactive
same,outcome,[16],inactive
same,Potency,[17],inactive
same,Potency,[18],inactive
OC(CN1CCC(Cc2ccc(F)cc2)CC1)c1ccc(Cl)cc1 (stereo unspecified),Potency,[1],inactive
same,Potency,[2],inactive
same,Potency,[3],inactive
same,Potency,[4],inactive
same,Potency,[5],inactive
same,Potency,[6],inactive
same,outcome,[9],inactive
same,outcome,[10],inactive
same,outcome,[11],inactive
same,Potency,[12],inactive
same,Potency,[13],inactive
same,outcome,[14],inactive
same,Potency,[15],inactive
same,outcome,[16],inactive
same,Potency,[17],inactive
same,Potency,[18],inactive
C=C1C(=C/C=C2\CCC[C@]3(C)[C@@H]([C@H](C)/C=C/[C@@H](O)C4CC4)CC[C@@H]23)C[C@@H](O)C[C@@H]1O,Potency,[1],inactive
same,Potency,[2],26.6 µM (active)
same,Potency,[4],inactive
same,Potency,[19],22.1 µM (active)
same,Potency,[5],inactive
same,Potency,[6],inactive
same,outcome,[7],inactive
same,Potency,[8],inactive
same,outcome,[9],inactive
same,outcome,[10],inactive
same,outcome,[11],inactive
same,Potency,[12],inactive
same,Potency,[13],inactive
same,outcome,[14],inactive
same,Potency,[15],inactive
same,outcome,[16],inactive
same,Potency,[17],inactive
CCOC(=O)C1=C[C@]2(CC)CCCN3CCc4c(n1c1ccccc41)[C@@H]32,Potency,[1],inactive
same,Potency,[2],inactive
same,Potency,[3],inactive
same,Potency,[4],inactive
same,Potency,[5],inactive
same,Potency,[6],inactive
same,outcome,[7],inactive
same,outcome,[10],inactive
same,outcome,[11],inactive
same,Potency,[12],inactive
same,Potency,[13],inactive
same,outcome,[14],inactive
same,Potency,[15],inactive
same,outcome,[16],inactive
same,Potency,[17],inactive
same,Potency,[18],inactive
C=CC(=O)OCCOCCOCCOCCOC(=O)C=C,Potency,[2],inactive
same,Potency,[3],54.8 µM (active)
same,Potency,[4],inactive
same,Potency,[19],inactive
same,Potency,[6],inactive
same,outcome,[7],inactive
same,Potency,[8],inactive
same,outcome,[9],inactive
same,outcome,[10],inactive
same,outcome,[11],inactive
same,Potency,[13],inactive
same,outcome,[14],inactive
same,Potency,[15],inactive
same,outcome,[16],inactive
same,Potency,[17],inactive
CCO[C@H](Cc1ccc(OCCc2ccc(OS(C)(=O)=O)cc2)cc1)C(=O)O,Potency,[1],inactive
same,Potency,[4],inactive
same,Potency,[19],inactive
same,Potency,[5],inactive
same,Potency,[6],inactive
same,outcome,[7],inactive
same,Potency,[8],inactive
same,outcome,[9],inactive
same,outcome,[10],inactive
same,outcome,[11],inactive
same,Potency,[12],inactive
same,Potency,[13],inactive
same,outcome,[14],inactive
same,Potency,[15],inactive
same,outcome,[16],inactive
same,Potency,[17],inactive
same,Potency,[18],inactive
